Bioassay records (PubChem BioAssay)
Dicer inh: blocks human Dicer maturation of pre-miR-21; Q9UPY3; 47,000 compounds, 6% hits; cat-ELCCA pre-miR-21 Dicer processing, chemiluminescence; active compounds read high; AID 1347074; z-score at 25 µM; in the data active = z-score above about 3, passing the limit was not always enough;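 note: plate controls were vehicle for no effect and no enzyme for full effect; higher signal means more uncleaved substrate so more Dicer inhibition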
* marks the source's active call; other numbers are inactive results. Only a selection was taken, and hits are over-represented in it overall.

SMILES	Dicer inh
COc1ccc(C2C=C(c3ccc(Cl)cc3)NC(=O)C2C#N)cc1 (stereo unspecified)	4.4*
CN1c2ccsc2C(=O)/C(=C\Nc2ccccc2Cl)S1(=O)=O	-0.04
Cc1ccc(N2C(=O)CSC2c2ccc(Cl)c(Cl)c2)cc1Cl (stereo unspecified)	5.6
O=[N+]([O-])c1c(Nc2ccccc2)ccc2nsnc12	-0.1
COC(=O)c1sccc1Oc1ccc(Cl)cc1N1C(=O)CCC1=O	1.5
Cc1c2c(=O)n(-c3nc4ccccc4s3)[nH]c2cc(=O)n1Cc1ccc(C(=O)O)cc1	27*
c1ccc(C(NCc2cccs2)c2ccccc2)cc1	-0.9
C=CCn1c(COc2ccc(Cl)cc2C)n[nH]c1=S	-1.3
Cn1ccnc1SCC(=O)Nc1ccc(C(C)(C)C)cc1	0.87
S=c1[nH]nc2nc(-c3ccccc3)c(-c3ccccc3)nn12	-0.34
O=[N+]([O-])c1c(Nc2ccc(Br)cc2)n[nH]c1-c1nnco1	-0.65
COc1ccccc1C1C(C(=O)OC(C)C)=C(C)Nc2nnnn21 (stereo unspecified)	3.2*
CCn1c(C)[n+](CC(O)COc2ccccc2C)c2ccccc21 (stereo unspecified)	1
COc1ccc(/C=C/c2ccc(OC)cc2)cc1	3.1*
CCNc1oc(COc2ccc(F)cc2)nc1C#N	2.3
N#Cc1cnc(Nc2nc3ccccc3s2)nc1-c1ccccc1	0.16
O=C1C(=O)N2C(=C1C(=O)N1CCOCC1)c1ccccc1CC21CCCC1	-1.1
COC(=O)c1cccc(NC(=O)c2ccc(C(C)(C)C)cc2)c1	1
COc1cccc2c1OC(c1cccnc1)N1N=C(c3ccccc3O)CC21 (stereo unspecified)	-0.4
Cc1cccc2nc(CSc3nncn3-c3ccccc3)cn12	-0.94
O=C1/C(=C\c2ccccc2)N=C(c2ccccc2)N1c1ccccc1	-0.09
Cc1ccc(C2CC(=O)C=C(NC3Cc4ccccc4C3)C2)cc1 (stereo unspecified)	1.1
CC(=O)N1N=C(c2ccc(Br)cc2)OC1c1ccc([N+](=O)[O-])s1 (stereo unspecified)	-2.5
Cn1c(=O)c2cc3cc(Cl)c(Cl)cc3nc2n(C)c1=O	-0.4
Cc1c(Br)sc2sc(-c3ccn(C)n3)c(C)c12	2.2
SMILES	Dicer inh
CC1CC(=O)C2=C(C1)Nc1nc(C(F)(F)F)nn1C2c1ccccc1 (stereo unspecified)	5.2*
CCCN(CCC)S(=O)(=O)c1ccc(C(=O)N2CCC3c4ccccc4C(=O)N3C2)cc1 (stereo unspecified)	-0.22
COC(=O)c1cc(=O)n2c(c1C(=O)c1ccc(Cl)cc1)SCC2	5.6*
Cc1ccc(/C(O)=C2/C(=O)C(=O)N(c3ccc(O)cc3)C2c2ccccc2)cc1 (stereo unspecified)	0.95
Cc1cccc(NC(=O)C2CC(=O)N(c3ccc(Br)cc3)C2)n1 (stereo unspecified)	1.5
O=C(c1ncn[nH]1)N(Cc1cc2ccccc2[nH]c1=O)c1ccccc1	0.09
CCN1C(=O)c2cccc3c(S(=O)(=O)NC(CCSC)C(=O)O)ccc1c23 (stereo unspecified)	-1.5
Cc1cc(C)nc(N2N=C(CSc3ccc(Cl)cc3)CC2=O)n1	-0.85
Cc1cccc(NC2=NC(c3ccccc3)n3c(nc(C)cc3=O)N2)c1 (stereo unspecified)	-1
Cc1c2c(=O)n(-c3ccccc3)[nH]c2cc(=O)n1Cc1cccnc1	0.96
Brc1ccc(C2Nc3cccc4cccc(c34)N2)cc1	5*
Cc1cccc(/C=C/c2nn3c(-c4ccco4)nnc3s2)c1	3.4*
Cc1nn(C)c2ncc3c(=O)n(Cc4ccccc4Cl)n(C)c3c12	1.4
CS(=O)(=O)NCCc1ccc(S(N)(=O)=O)cc1	6.9*
COc1cccc(NC(=S)C(C#N)C(=O)N2CCC(C)CC2)c1 (stereo unspecified)	-1.4
CCN1/C(=C(/O)c2ccccc2)C(=O)c2ccccc2S1(=O)=O	0.47
Cc1ccc(-c2cnc3c(-c4ccc(Cl)cc4)cnn3c2N)cc1	2.3
Cc1cc(C)c2c(n1)sc1c(Sc3nccn3C)ncnc12	2.4
CN1CCN(CCCN2c3ccccc3Sc3ccc(S(=O)(=O)N(C)C)cc32)CC1	6*
COC(=O)c1cc(OC)c(OC)cc1NC(=O)CCC(=O)O	-0.09
O=C(c1cccs1)n1nccc1/C=C/c1c(Cl)cccc1Cl	0.6
Cc1ccc(Cn2c(C)cc(C)c(C#N)c2=O)cc1	-0.64
O=C1/C(=C/c2ccc(Cl)cc2)N=C(c2ccccc2)N1CCc1ccc(Cl)cc1	4.2*
COc1ccc(C(=O)c2sc3nc(-c4ccc(OC)cc4)ccc3c2N)cc1	0.01
CC1CN(S(=O)(=O)c2cccc(-c3cn4ccccc4n3)c2)CC(C)O1 (stereo unspecified)	-0.73
CCOC(=O)Cc1csc(NC(=O)Nc2ccc(C(C)(C)C)cc2)n1	-0.95
Cc1ccnc(NC(=O)CCC(=O)O)c1	0.53
COc1cc2c(cc1OC)C(c1sc3ccccc3c1Cl)=NCC2	1.2
Cc1c(S(=O)(=O)Nc2ccc(Cl)c(Cl)c2)sc2ccc(Cl)cc12	1.9
